According to PubChem BioAssay:
Several values for one entry are separate records, joined by “and”; a condition that tells them apart may be missing. Identical values can stand only once. Activity calls are given as the source filed them.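 Rule for the calls: active = normalized viability below 100% at a tested concentration; inactive = the rest.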 Numbered stars: 1 amine (or outer) side, 2 acyl side, 3 side chain; on linkers, the order of the positions; unused ones are H or OH. Bridge positions count the residues as written; N and C are the ends. Square brackets hold non-standard residues; d marks the D form. Peptide text beside a SMILES is read from it. * marks the point of attachment. X4 = NC1=N[C@@H]([C@H](N[*:1])C(=O)[*:2])C[C@H](O)N1; ΔAla(Z-3-ureido) = NC(=O)N/C=C(\N)C(=O)O; β3hOrn = NCCC[C@H](N)CC(=O)*; Dap = NC[C@H](N)C(=O)O

Assay: survival rescue of mitochondrial mutant cells in low glucose, primary screen, MELAS cybrids, Rieske KO mouse fibroblasts, CellTiter-Glo (AID 1508586);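 note: z relative to plate mean and SD of compound and empty wells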
Details: Rieske KO mouse fibroblast survival, CellTiter-Glo 72 h

Structure (SMILES) | z-score
CCOC(=O)O[C@]1(C(=O)COC(=O)CC)CC[C@H]2[C@@H]3CCC4=CC(=O)C=C[C@]4(C)[C@H]3[C@@H](O)C[C@@]21C | 0.21
O=C(O)CCc1c[nH]c2ccccc12 | -0.334
NC[C@H]1O[C@H](O[C@H]2[C@H](O)[C@@H](O[C@H]3O[C@H](CO)[C@@H](O)[C@H](N)[C@H]3O)[C@H](N)C[C@@H]2N)[C@H](O)[C@@H](O)[C@@H]1O | -0.145
CCOc1nc2cccc(C(=O)OCc3oc(=O)oc3C)c2n1Cc1ccc(-c2ccccc2-c2noc(=O)[nH]2)cc1 | -0.018
CCOC(=O)NCCCC(=O)NCCc1ccccc1 | 0.919
CCn1ncc(NC(=O)Cn2cc(-c3ncnc4ccsc34)cn2)n1 | -0.147
C[C@@]1(c2nc3c(C(N)=O)cccc3[nH]2)CCCN1 | 0.497
C[C@]12CC[C@@H]3c4ccc(OS(=O)(=O)O)cc4CC[C@H]3[C@@H]1CCC2=O | -0.186
CNc1nc(-c2cccc(OC)c2)ncc1F | -0.0676
O=C1CN(c2ncnc3sccc23)CCN1Cc1cccc(F)c1 | 0.0557
CC(C)(O/N=C(\C(=O)N[C@@H]1C(=O)N2C(C(=O)[O-])=C(C[n+]3ccccc3)CS[C@H]12)c1csc(N)n1)C(=O)O | -0.289 and -0.00761
COC(=O)CN1CCN(C(=O)Nc2n[nH]c(-c3ccco3)n2)CC1=O | 0.531
Cn1c(=O)c2c(nc(N3CCNCC3)n2Cc2ccccc2)n(C)c1=O | -0.314
CO/N=C(\C(=O)N[C@@H]1C(=O)N2C(C(=O)O)=C(C[N+]3(C)CCCC3)CS[C@H]12)c1csc(N)n1 | -0.496
O=c1c(-c2ccc(O)cc2)coc2cc(OC3OC(CO)C(O)C(O)C3O)ccc12 (stereo not given) | -0.345
COc1ccc2nc(Cn3cnc4cc(F)ccc4c3=O)[nH]c2c1 | -0.0588
O=C1CN(c2ncnc3nc[nH]c23)CCN1Cc1cccc(F)c1 | -0.742
Cc1cccc(C)c1OCC(=O)O | 0.0496
O=c1c2nccnc2ncn1Cc1scnc1-c1ccccc1 | -0.294
CC(C)[N+]1(C)[C@@H]2CC[C@H]1CC(OC(=O)C(CO)c1ccccc1)C2 (stereo not given in full) | -0.158

Structure (SMILES) | z-score
NCCC[C@H](N)CC(=O)N[C@H]1CNC(=O)[C@H]([C@H]2C[C@H](O)NC(N)=N2)NC(=O)/C(=C/NC(N)=O)NC(=O)[C@H](CO)NC(=O)[C@H](CO)NC1=O (β3hOrn-[Dap]SS[ΔAla(Z-3-ureido)][X4]; lactam 1-C) | -0.532
O=C(O)c1ccccc1C(=O)O | -0.338
Cc1ccc(NC(=O)c2ccc(CN3CCN(C)CC3)cc2)cc1Nc1nc(-c2cccnc2)cs1 | 0.938
CC(=O)NCC1CN(c2ccc(N3CCOCC3)c(F)c2)C(=O)O1 (stereo not given) | 0.466
NCc1ccccc1CC(=O)N[C@@H]1C(=O)N2C(C(=O)O)=C(CSc3nnnn3CC(=O)O)CS[C@H]12 | -0.0556
CO[C@H]1C[C@H](O[C@H]2[C@H](C)[C@@H](O[C@@H]3O[C@H](C)C[C@H](N(C)C)[C@H]3OC(C)=O)[C@@H](C)C[C@@]3(CO3)C(=O)[C@H](C)[C@@H](OC(C)=O)[C@@H](C)[C@@H](C)OC(=O)[C@@H]2C)O[C@@H](C)[C@@H]1OC(C)=O | -0.0819 and -0.533
C[C@]12CC[C@H]3c4ccc(O)cc4CC[C@H]3[C@@H]1CCC2=O | 0.742
CO[C@@]1(NC(=O)C2SC(=C(C(N)=O)C(=O)O)S2)C(=O)N2C(C(=O)O)=C(CSc3nnnn3C)CS[C@@H]21 (stereo not given in full) | -0.132
C[C@@H]1CCC[C@H](C)N1NC(=O)c1ccc(Cl)c(S(N)(=O)=O)c1 | -0.0626 and -0.387
CC1(C)S[C@@H]2[C@H](NC(=O)[C@H](NC(=O)N3CCNC3=O)c3ccccc3)C(=O)N2[C@H]1C(=O)O | -0.381
O=C(O)CNC(=O)c1cccc(O)c1 | 0.0478
COc1cc(N(C)CC2COc3ccccc3O2)nc(N)n1 (stereo not given) | -0.0472
Cc1nc2ccc(-c3ncnc4sccc34)cc2c(=O)[nH]1 | 0.235
CC(C)C1=NOC(c2nc(-c3cccc4ccccc34)no2)C1 (stereo not given) | 0.252
O=C(NCC1(c2nc(-c3ccccc3)cs2)CCOCC1)c1cccc(-c2noc(C(F)(F)F)n2)c1 | 0.109
N#Cc1ccc2[nH]cc(CCCCN3CCN(c4ccc5oc(C(N)=O)cc5c4)CC3)c2c1 | -0.181
CCN(Cc1nccn1C)C(=O)c1cc(-c2cnc(C)nc2)nc2cc(F)ccc12 | -0.488
COc1ccc(CC(C)NCC(O)c2ccc(O)c(NC=O)c2)cc1 (stereo not given) | -0.0828
NS(=O)(=O)c1ccc(C(=O)NCCn2cccn2)cc1 | -0.563
Cc1c(OCC(F)(F)F)ccnc1C[S@@](=O)c1nc2ccccc2[nH]1 | -0.121

Assay: ovarian cancer cell viability with rucaparib, profiling panel, oncology-focused library, rucaparib conditional (AID 1508598)
Details: patient-derived ovarian cancer cells, CellTiter-Glo viability, 144 h; at 0.000305 µM; OCI-C5x cells; with rucaparib 10 µM; stronger effect = lower value; 100% = cells with rucaparib alone

Structure (SMILES) | viability
CCOC(=O)NCCCC(=O)NCCc1ccccc1 | 123% (inactive)
C[C@@]1(c2nc3c(C(N)=O)cccc3[nH]2)CCCN1 | 125% (inactive)
Cc1ccc(NC(=O)c2ccc(CN3CCN(C)CC3)cc2)cc1Nc1nc(-c2cccnc2)cs1 | 103% (inactive)
C[C@]12CC[C@H]3c4ccc(O)cc4CC[C@H]3[C@@H]1CCC2=O | 108% (inactive)
O=C(NCC1(c2nc(-c3ccccc3)cs2)CCOCC1)c1cccc(-c2noc(C(F)(F)F)n2)c1 | 124% (inactive)
